The panel holds about 83,000 compounds, 20% with a hit somewhere; the sample as a whole holds those more often.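 Note: values are percent growth. 100 is the growth of untreated cells, values between 100 and 0 indicate rising inhibition; between -100 and 0 indicates cell death.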 A number with no mark means an inactive call. The source made the active and inactive calls. Rule for the calls: active = growth percent below 10; inactive = the rest.

This experiment relates to TK-10 renal. The experiment can be described thus: NCI-60 one-dose screen, 48 h (100 = growth as untreated, 0 = no growth, -100 = all killed). Particulars: 10 µM unless noted.
For the molecule `CC/C(=C(/c1ccc(Cl)cc1)c1ccc(OCCN2CCCC2)cc1)c1ccc(OC)cc1`, the growth is 76.9%.

As for `c1cc2[nH]ncc2cc1-c1nc2ccc3[nH]ncc3c2c2c1CCCC2`, the growth is 8.08% (active).

Turning to `O=C(/C=C/c1ccc(Cl)cc1)c1cccc(Nc2nc(Nc3ccccc3)nc(Nc3ccccc3)n2)c1`, the growth is 92.6%.

As to `N#Cc1nc(-c2ccccc2)oc1S(=O)(=O)N1CCOCC1`, the growth is 94.5%.

Regarding `O=C1Nc2ccccc2/C1=C\c1nc(-c2ccccc2)n2ccccc12`, the growth is 84.2%.

As for `O=C(COc1ccc(-c2nc3ccccc3[nH]2)cc1)N=Nc1c(O)[nH]c2ccc(Cl)cc12`, the growth was 88.2%.

For the molecule `COc1ccc(NC(=O)c2sc3nc(C)c(C(=O)/C=C/c4cccc(OC)c4)cc3c2N)cc1`, the growth was 82.2%.

For the molecule `COc1cnc2c(c1)C(=O)c1c-2n(CCCNCCO)c(=O)c2ccncc12`, the growth is 15.9%.

On to `O=C(Nc1nc2ccc(F)cc2s1)c1cccnc1Nc1ccc(Cl)cc1`, for which the growth is 27.4%.

With `N#CC1C=CN(CC(N)=O)c2ccc3cccnc3c21` (centres undefined), the growth was 115%.

Consider `COc1ccc(-c2nc3c(c(-c4ccccc4)nn3-c3ccccc3)c(-c3ccc(N4CCN(C)CC4)cc3)c2C#N)cc1`, for which the growth is 99%.

`Cn1c(=O)c2[nH]c(N/N=C/c3ccccc3Br)nc2n(C)c1=O`: the growth was 82.8%.

For the molecule `O=C(Nc1ccc(NC(=O)c2cc(=O)[nH]c3ccccc23)cc1)Nc1cccc(C(F)(F)F)c1`, the growth is 134%.

Turning to `O=C1C(Cl)=C(Oc2ccccc2)C(=O)c2ccccc21`, the growth was 49.4%.

The record behind these values is PubChem BioAssay (NCI).
